Only some compounds are listed: those with a hit (about 6.8% of all), similar ones and a draw of the others.
USP7 inh – inhibitors of human USP7 deubiquitinase | Ubiquitin carboxyl-terminal hydrolase 7 (Homo sapiens), Q93009 | inhibition, % at 20 µM | purified USP7, Ub-rhodamine cleavage fluorescence | hit rate 0.3% among 47,000 | AID 1645854, 2021
USP28 inh – inhibitors of human USP28 deubiquitinase. Ubiquitin carboxyl-terminal hydrolase 28 (Homo sapiens), Q96RU2. purified USP28, Ub-rhodamine cleavage fluorescence, 30 min. inhibition, % at 25 µM. hit rate 3% among 47,000. AID 1645857, 2021
OTUD3 inh – inhibitors of human OTUD3 deubiquitinase; OTU domain-containing protein 3 (Homo sapiens), Q5T2D3; purified OTUD3, Ub-rhodamine fluorescence, 2 h; inhibition, % at 25 µM; hit rate 0.7% among 47,000; AID 1645858, 2021
Target sequence (Q5T2D3 whole entry, looked up, the tested form may be a part): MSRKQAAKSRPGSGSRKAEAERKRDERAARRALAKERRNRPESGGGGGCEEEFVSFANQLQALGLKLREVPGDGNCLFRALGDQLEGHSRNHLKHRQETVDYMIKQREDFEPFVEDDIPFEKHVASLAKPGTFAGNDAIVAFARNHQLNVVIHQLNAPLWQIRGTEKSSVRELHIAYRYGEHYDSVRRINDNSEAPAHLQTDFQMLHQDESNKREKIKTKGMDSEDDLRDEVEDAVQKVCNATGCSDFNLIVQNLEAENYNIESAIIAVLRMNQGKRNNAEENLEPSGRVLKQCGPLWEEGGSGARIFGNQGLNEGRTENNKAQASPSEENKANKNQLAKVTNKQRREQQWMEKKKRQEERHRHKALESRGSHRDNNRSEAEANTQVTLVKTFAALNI
USP8 inh – inhibitors of human USP8 deubiquitinase; purified USP8, Ub-rhodamine cleavage fluorescence, 30 min; inhibition, % at 20 µM; hit rate 4.2% among 47,000; AID 1645853, 2021
USP10 block – inhibitors of human USP10 deubiquitinase. Ubiquitin carboxyl-terminal hydrolase 10 (Homo sapiens), Q14694. hit rate 1.1% among 47,000. AID 1645856, 2021. inhibition, % at 20 µM. purified USP10, Ub-rhodamine fluorescence, 60 min
UCHL1 block – inhibitors of human UCHL1 deubiquitinase; Ubiquitin carboxyl-terminal hydrolase isozyme L1 (Homo sapiens), P09936; AID 1645859, 2021; purified UCHL1, Ub-rhodamine cleavage fluorescence; inhibition, % at 20 µM; hit rate 0.2% among 47,000
A number is an active result; n = inactive. Cut-off read from the data, not from the text of the source: active = inhibition above about 30%; inactive = the rest.

SMILES	USP7 inh	USP28 inh	OTUD3 inh	USP8 inh	USP10 block	UCHL1 block
O=C1N[C@@H]2CN(Cc3ccccc3)CC[C@H]2CO1	n	n	n	n	n	n
COc1ccc(OCC(=O)N2CCN(Cc3ccncc3)CC2)cc1	n	n	n	n	n	n
O=C1CSC(c2ccc(Cl)cc2)c2c(-c3ccccc3)nn(-c3ccccc3)c2N1 (configuration not stated)	n	43	n	n	n	n
Cc1cc(C)nc(-n2nc(C)c3c2NC(=O)CSC3c2ccccc2F)n1 (configuration not stated)	n	n	n	n	n	n
CCN(CC)C(=O)c1ccc(NC(=O)CN2CCc3cc(OC)c(OC)cc3C2)cc1	n	n	n	40.5	n	n
COc1cccc(CN2CCC3(CC2)OC(=O)Nc2ccccc23)c1	n	n	n	n	n	n
COc1cc(C2SCC(=O)Nc3c2c(-c2ccccc2)nn3-c2ccccc2)cc(OC)c1OC (configuration not stated)	n	77	n	n	n	n
O=C(Nc1ccccn1)c1c(O)c2ccccc2n(Cc2ccccc2)c1=O	n	n	n	69	n	n
Cn1c(=O)[nH]c2nncnc2c1=O	n	n	n	34.1	n	n
Cc1ccc(C2SCC(=O)Nc3c2c(=O)[nH]n3C2CCCCCC2)cc1 (configuration not stated)	n	n	n	73	n	n
O=C(NCc1ccccn1)c1cc2cccnc2n(Cc2ccccc2)c1=O	n	n	n	n	n	n
O=C1CSC(c2cccc([N+](=O)[O-])c2)c2c(n(C3CCCCCC3)[nH]c2=O)N1 (configuration not stated)	n	n	n	40	n	n
C[C@@H]1O[C@@H](O[C@H]2CC[C@]3(C=O)[C@H]4CC[C@]5(C)[C@@H](c6ccc(=O)oc6)CC[C@]5(O)[C@@H]4CC[C@]3(O)C2)[C@H](O)[C@H](O)[C@H]1O[C@@H]1O[C@H](CO)[C@@H](O)[C@H](O)[C@H]1O	n	n	n	n	n	n
CN=C(N)NCCC/C=C/CCC[C@H](C)C[C@H](C)C1OC(=O)C(C)C(O)/C=C/C(C)C(O)CC(O)C(C)C(O)CCC(C)C(O)CC2(O)OC(CC(OC(=O)CC(=O)O)CC(O)CC(O)C(C)C(O)/C=C/C=C/C1C)CC(O)C2O (some centres not stated)	n	34	n	n	n	n
Cc1cc(C(=O)N2C[C@@H]3C[C@@]4(C)[C@H](CCCC[C@@H]24)N3)nc(N)n1	n	n	n	n	n	n
CC1=C(C)C(=O)O[C@@H]([C@](C)(O)[C@]2(O)CC[C@@]3(O)[C@@H]4CC=C5[C@@H](O)C=CC(=O)[C@]5(C)[C@H]4CC[C@]23C)C1	n	n	n	n	n	n
COc1ccc(C(C)NC(=O)c2cn(C)c3ncccc23)cc1OC (configuration not stated)	n	n	n	n	n	n
CC(C)C12CN3CC(C(C)C)(CN(C1)C3c1ccccn1)C2O (configuration not stated)	n	n	n	47	n	n
COc1ccc(NC(=O)c2cnn(Cc3ccccc3)c2)cc1OC	n	n	n	n	n	n
O=C1c2c(O)c(Cl)cc3c2[C@@]2(Oc4cc(Cl)c(O)c5c4[C@]3(O2)[C@@H]2O[C@@H]2C5=O)[C@@H]2O[C@H]12	93	78	84	54	69	92
CC1=C(O)C(=O)C=C2C1=CC=C1[C@@]2(C)CC[C@@]2(C)[C@@H]3C[C@](C)(C(=O)O)CC[C@]3(C)CC[C@]12C	35	64	n	46	81	n
CON1C(=O)C2NC(=O)C13Oc1cc(O)c(Cl)cc1C3SS2 (configuration not stated)	n	n	n	n	n	n
O=C(c1nc(-c2ccncc2)no1)N1CCC2(CC1)OCCO2	n	n	n	31	n	n
CC(C)=CCCC1(C)C=Cc2c(O)c3c(c(CC=C(C)C)c2O1)OC12C(=CC4CC1C(C)(C)OC2(C/C=C(/C)C(=O)O)C4=O)C3=O (configuration not stated)	66.9	82.2	69.4	73.4	81.5	n
